The list is not random: actives were taken first. Their share in the collection is about 9.2%.
NPC1 prom act: activators of NPC1 promoter; Huh7 NPC1 promoter luciferase reporter, 24 h; Potency, µM (highest dose often 9.22 µM), usual class: activators; 320,000 tested, 2.4% active; AID 485313; also: nearly all actives have a fitted effect of over 60% in size
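Luciferase expression driven by the NPC1 promoter was measured in stably transfected Huh7 cells after a 24 h compound incubation, using a luciferase reagent and a luminescence read.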
SMN2 splice up: enhancers of SMN2 splice variant expression; HEK293 SMN2-luciferase splicing reporter, luminescence, 30-36 h; Potency, µM (highest dose often 46.1 µM), usual class: activators; 210,000 tested, 2.8% active; AID 1458; also: nearly all actives have a fitted effect of over 55% in size
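HEK293 cells carry an SMN2 minigene-luciferase reporter in which exon 7 inclusion puts luciferase in frame. Cells were seeded at 2000 cells/well, attached for 10-12 hours, then exposed to compounds for 30-36 hours at 37C before ONE-Glo luminescence.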
FLuc counter: counter-screen for miR-21 project: firefly luciferase inhibitors or activators. P08659. purified FLuc, Km substrates, luminescence inhibition. Potency, µM (doses to about 57.5 µM), most hits filed as inhibitors. 360,000 tested, 6.9% active; also: nearly all actives have a fitted effect of over 55% in size
Target sequence (P08659 whole entry, looked up): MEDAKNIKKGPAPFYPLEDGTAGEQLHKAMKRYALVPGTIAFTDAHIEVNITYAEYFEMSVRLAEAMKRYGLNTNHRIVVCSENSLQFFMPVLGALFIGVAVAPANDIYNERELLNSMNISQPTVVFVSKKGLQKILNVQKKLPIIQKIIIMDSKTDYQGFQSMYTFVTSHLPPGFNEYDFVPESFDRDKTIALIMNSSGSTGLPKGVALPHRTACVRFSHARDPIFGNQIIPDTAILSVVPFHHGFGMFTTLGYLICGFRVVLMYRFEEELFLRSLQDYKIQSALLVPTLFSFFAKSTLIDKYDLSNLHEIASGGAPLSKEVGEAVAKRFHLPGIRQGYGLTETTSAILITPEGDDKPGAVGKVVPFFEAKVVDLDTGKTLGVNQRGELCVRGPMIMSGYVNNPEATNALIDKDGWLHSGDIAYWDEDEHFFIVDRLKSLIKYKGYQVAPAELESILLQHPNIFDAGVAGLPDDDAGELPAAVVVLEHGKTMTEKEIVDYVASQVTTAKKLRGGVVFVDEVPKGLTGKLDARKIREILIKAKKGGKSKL
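Purified P. pyralis luciferase, 10 nM final, with Km-level 10 uM D-luciferin and 10 uM ATP in 50 mM Tris acetate pH 7.5, 10 mM Mg acetate, 0.01% Tween-20, 0.05% BSA; 6-point qHTS titration about 60 µM downward; luminescence read.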
ELG1 genotoxic: induces genotoxicity in HEK293T cells with luciferase-tagged ELG1; Potency, µM (series often up to 46 µM), usual class: activators; 330,000 tested, 1.3% active; AID 504466; HEK293T ELG1-luciferase reporter, luminescence, 16 h; also: nearly all actives have a fitted effect of over 60% in size
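16 hr compound incubation (37 °C, 5% CO2) of HEK293T cells carrying luciferase-tagged ELG1; luciferase then measured by ONE-Glo luminescence after 30 min at RT.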
Rab9 prom act: Rab9 promoter activation | Huh7 Rab9 promoter-luciferase reporter, luminescence, 24 h | Potency, µM (top dose mostly 9.22 µM), hits mostly activators | 320,000 tested, 2.8% active; also: nearly all actives have a fitted effect of over 60% in size
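Quantitative HTS format; Huh7 Rab9-luciferase reporter cells (1500/well) receive compound 2 h post-plating, incubate 24 h at 37 °C, then get luciferase reagent for 10 min before luminescence reading.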
ELG1 DNA repair: blocks ELG1-dependent DNA repair in HEK293T cells. AID 504467. HEK293T ELG1-luciferase reporter, luminescence, 16 h; DNA damage induced by 5-fluorouridine. Potency, µM (doses to about 46.1 µM), hits mostly inhibitors. 330,000 tested, 2.3% active; also: nearly all actives have a fitted effect of over 55% in size
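Reporter activity after DNA damage by 5-fluorouridine is monitored. Compound-treated cells incubate 16 hr at 37 °C, then ONE-Glo is added for 30 min before luminescence reading.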
Hits are given with their value. Calls follow the shape of the dose curve; as a rule, active = well fitted curve in the direction sought with a large enough effect; inconclusive = small, poorly fitted or top-dose-only effect, or another doubt; inactive = no such curve, though single readings can be large; an effect the other way counts as inactive or inconclusive.

Results for Cc1ccc(C(=O)COC(=O)c2cnccn2)cc1C ?
NPC1 prom act: inactive; SMN2 splice up: inactive; FLuc counter: 21µM; ELG1 genotoxic: inactive; Rab9 prom act: inactive; ELG1 DNA repair: inactive

What do the screens show for `CCNC(=O)NC(=O)C(C)OC(=O)C(C)(C)Oc1ccc(Cl)cc1` (stereo unspecified)?
NPC1 prom act: inactive; SMN2 splice up: inactive; FLuc counter: inactive; ELG1 genotoxic: inactive; Rab9 prom act: inactive; ELG1 DNA repair: inactive

What do the screens show for `Cc1c(CC(=O)NCCC(=O)O)c(=O)oc2cc3oc4c(c3cc12)CCCC4`?
NPC1 prom act: inactive; FLuc counter: 17µM; ELG1 genotoxic: inactive; Rab9 prom act: inactive; ELG1 DNA repair: inconclusive

How did CC(C)Sc1nc2ccc(Br)cc2[nH]1 do in these assays?
NPC1 prom act: inactive; FLuc counter: 17µM; ELG1 genotoxic: inconclusive; Rab9 prom act: inconclusive; ELG1 DNA repair: inconclusive

What do the screens show for `CCCc1cc(C(=O)Nc2cccnc2)no1`?
NPC1 prom act: inactive; SMN2 splice up: inactive; FLuc counter: 15µM; ELG1 genotoxic: inconclusive; Rab9 prom act: inactive; ELG1 DNA repair: inconclusive

Results for COc1ccc(CNC(=O)C2CCCN(S(=O)(=O)N(C)c3ccc(F)cc3)C2)cc1OC (stereo unspecified) ?
FLuc counter: inactive

Results for COc1ccc2c(c1)cc(CNc1ccc(OC)c(OC)c1)c(=O)n2CC(=O)Nc1ccc(F)cc1 ?
FLuc counter: inactive

Results for Oc1c(N=Nc2ccccc2)sc2ccccc12 ?
NPC1 prom act: inconclusive; FLuc counter: 0.379µM; ELG1 genotoxic: 2.31µM; Rab9 prom act: 3.16µM; ELG1 DNA repair: inconclusive

How did Cc1cc(Cl)cc2c(N=Nc3ccccc3C(=O)O)c(O)[nH]c12 do in these assays?
NPC1 prom act: inconclusive; FLuc counter: 12µM; ELG1 genotoxic: inactive; Rab9 prom act: inconclusive; ELG1 DNA repair: inconclusive

What do the screens show for `Cc1nn(-c2ccccc2)c(C)c1/C=N/NC(=O)CSc1nnc(SCc2ccc(Cl)cc2)s1`?
NPC1 prom act: inactive; SMN2 splice up: inactive; FLuc counter: 9.53µM; ELG1 genotoxic: inactive; Rab9 prom act: inactive; ELG1 DNA repair: inconclusive

What do the screens show for `CCN(CC)c1ccc2cc(C=O)c(=O)oc2c1`?
SMN2 splice up: inactive; FLuc counter: inactive

Results for Cc1cc(OCC(=O)N2CCCCCC2)ccc1[N+](=O)[O-] ?
NPC1 prom act: inconclusive; SMN2 splice up: 12.6µM; FLuc counter: 16.9µM; ELG1 genotoxic: inconclusive; Rab9 prom act: inconclusive; ELG1 DNA repair: inconclusive

Results for Cc1ccc2cc(NC(=O)c3ccccc3C)ccc2n1 ?
NPC1 prom act: 2.8µM; FLuc counter: 5.4µM; ELG1 genotoxic: inconclusive; Rab9 prom act: 3.5µM; ELG1 DNA repair: inconclusive

Results for CCOc1ccc(NC(=O)CN(C)C(=O)c2cc(S(=O)(=O)N3CCCCCC3)ccc2OC)cc1OCC ?
NPC1 prom act: inactive; FLuc counter: inactive; ELG1 genotoxic: inactive; Rab9 prom act: inactive; ELG1 DNA repair: inactive

What do the screens show for `O=C(CC1CC2CCC1C2)OCC(=O)c1c[nH]c2ccccc12` (stereo unspecified)?
NPC1 prom act: inactive; SMN2 splice up: inactive; FLuc counter: 15µM; ELG1 genotoxic: inactive; Rab9 prom act: inactive; ELG1 DNA repair: inconclusive

How did O=c1cc(-c2ccccc2)nc2nc(-c3ccco3)[nH]n12 do in these assays?
NPC1 prom act: inactive; SMN2 splice up: inconclusive; FLuc counter: 3.4µM; ELG1 genotoxic: inconclusive; Rab9 prom act: inactive; ELG1 DNA repair: inconclusive

How did CCc1cc(CNC(=O)c2cc(COc3ccc(C)nc3)on2)on1 do in these assays?
NPC1 prom act: inconclusive; FLuc counter: 17µM; ELG1 genotoxic: inconclusive; Rab9 prom act: inconclusive; ELG1 DNA repair: inconclusive

Results for CC(C)CCN(C(=O)c1csnn1)C(C(=O)NC1CCCC1)c1ccc(F)cc1 (stereo unspecified) ?
NPC1 prom act: inactive; FLuc counter: 19µM; ELG1 genotoxic: inactive; Rab9 prom act: inactive; ELG1 DNA repair: inactive

Results for COC(=O)C1CCN(S(=O)(=O)c2ccc(OC)cc2)CC1 ?
NPC1 prom act: inactive; SMN2 splice up: inactive; FLuc counter: inactive; ELG1 genotoxic: inactive; Rab9 prom act: inactive; ELG1 DNA repair: inactive

What do the screens show for `CCCCc1cc(=O)oc2cc(OCc3nn[nH]n3)ccc12`?
NPC1 prom act: inactive; FLuc counter: inconclusive; ELG1 genotoxic: inactive; Rab9 prom act: inactive; ELG1 DNA repair: inactive

Results for CC(=O)Nc1cccc(Nc2nc(-c3ccccc3F)nc3ccccc23)c1 ?
NPC1 prom act: inactive; SMN2 splice up: inactive; FLuc counter: inactive; ELG1 genotoxic: inactive; Rab9 prom act: inactive; ELG1 DNA repair: 15µM

How did CCCCc1nnc(NC(=O)C=C(C)C)s1 do in these assays?
NPC1 prom act: inactive; SMN2 splice up: inactive; FLuc counter: inactive; ELG1 genotoxic: inactive; Rab9 prom act: inactive; ELG1 DNA repair: inactive

What do the screens show for `Cc1ccc(C(C)C)c(OCc2nn(CC(=O)c3ccc(Cl)cc3)c3[n+]2CCCCC3)c1`?
NPC1 prom act: inactive; SMN2 splice up: inactive; FLuc counter: inactive; ELG1 genotoxic: inactive; Rab9 prom act: inactive; ELG1 DNA repair: inconclusive

What do the screens show for `Cc1[nH]c2ccccc2c1/C=C/c1nc2ccccc2c(=O)n1CCO`?
NPC1 prom act: inactive; SMN2 splice up: inactive; FLuc counter: inconclusive; ELG1 genotoxic: inactive; Rab9 prom act: inactive; ELG1 DNA repair: 1.8µM

What do the screens show for `COc1ccc(-c2ccc(SCC(=O)N3c4ccccc4CC3C)nn2)cc1OC` (stereo unspecified)?
NPC1 prom act: inactive; SMN2 splice up: inconclusive; FLuc counter: 4.3µM; ELG1 genotoxic: inactive; Rab9 prom act: inactive; ELG1 DNA repair: 16µM

Results for O=C(N/N=C/c1cccnc1)c1ccc([N+](=O)[O-])cc1 ?
NPC1 prom act: inactive; SMN2 splice up: inactive; FLuc counter: 15µM; ELG1 genotoxic: inactive; Rab9 prom act: inactive; ELG1 DNA repair: inactive

What do the screens show for `Cc1ccc2c(c1)N(CC(=O)NCCCN1CCOCC1)C(=O)c1cccnc1O2`?
NPC1 prom act: inactive; FLuc counter: inactive; ELG1 genotoxic: inactive; Rab9 prom act: inactive; ELG1 DNA repair: inactive

How did COc1ccc(CCN(C)C(=O)c2cc(-c3ccccc3)nc3ccc(C)cc23)cc1OC do in these assays?
NPC1 prom act: inconclusive; FLuc counter: 2.39µM; ELG1 genotoxic: inconclusive; Rab9 prom act: inactive; ELG1 DNA repair: inconclusive

Results for Cc1cc(C)c(S(=O)(=O)/N=C2/C=C(SCC(=O)O)C(=O)c3ccccc32)cc1C ?
NPC1 prom act: inactive; SMN2 splice up: inactive; FLuc counter: 21µM; ELG1 genotoxic: inactive; Rab9 prom act: inactive; ELG1 DNA repair: inconclusive
